# Data from PubChem BioAssay (NCATS).
# Where “and” joins values, the source holds several entries; their conditions need not be identical. Identical values can stand only once. Results filed as inconclusive are left out. Where a call stands in place of a potency, no number is given. Calls of active or inactive are those of the source. Unless noted, calls come from the whole dose curve. Numbered stars: 1 amine (or outer) side, 2 acyl side, 3 side chain; on linkers, the order of the positions; unused ones are H or OH. Bridge positions count the residues as written; N and C are the ends. Square brackets hold non-standard residues; d marks the D form. Peptide text beside a SMILES is read from it. * marks the point of attachment. ξ: configuration not given here. ξhTyr(3S-OH,4S-OH,3'-OSO3H) = NC(C(=O)O)[C@H](O)[C@@H](O)c1ccc(O)c(OS(=O)(=O)O)c1; Orn(4R-OH,5R-OH) = O=C([C@H](C[C@@H](O)[C@@H](O)N[*:3])N[*:1])[*:2]; X2 = CCCCCOc1ccc(-c2cc(-c3ccc(C(=O)*)cc3)no2)cc1; X3 = C[C@H]1CN([*:1])C(C(=O)[*:2])[C@H]1O; ξGln(3R-OH) = NC(=O)C[C@@H](O)C(N)C(=O)O; ξPro(4R-OH) = O=C(O)C1C[C@@H](O)CN1; ξThr(3R) = C[C@@H](O)C(N)C(=O)O
# Columns and labels:
# [1] = qHTS for Inhibitors of the Functional Ribonucleoprotein Complex (vRNP) of Lassa (LASV) Arenavirus: Viability assay - alamar blue signal for LASV Primary Screen (AID 1347083; calls by dose curve; tested in HEK293 reporter line; note: nearly all actives have a fitted effect of over 80% in size; note: potency is the fitted concentration of half-maximal effect)
# [2] = qHTS for Inhibitors of the Functional Ribonucleoprotein Complex (vRNP) of Lymphocytic Choriomeningitis Arenaviruses (LCMV): Viability assay - alamar blue signal for LCMV Primary Screen (AID 1347085; calls by dose curve; tested in HEK293 reporter line; note: nearly all actives have a fitted effect of over 80% in size; note: potency is the fitted concentration of half-maximal effect)
# [3] = target: Nucleoprotein (Lymphocytic choriomeningitis virus (strain Armstrong)) (UniProt P09992); test: qHTS for Inhibitors of the Functional Ribonucleoprotein Complex (vRNP) of Lymphocytic Choriomeningitis Arenaviruses (LCMV): LCMV Primary Screen - GLuc reporter signal (AID 1347086); note: nearly all actives have a fitted effect of over 70% in size; note: potency is the fitted concentration of half-maximal effect
# Nucleoprotein (Lymphocytic choriomeningitis virus (strain Armstrong)), sequence (P09992 whole entry, looked up): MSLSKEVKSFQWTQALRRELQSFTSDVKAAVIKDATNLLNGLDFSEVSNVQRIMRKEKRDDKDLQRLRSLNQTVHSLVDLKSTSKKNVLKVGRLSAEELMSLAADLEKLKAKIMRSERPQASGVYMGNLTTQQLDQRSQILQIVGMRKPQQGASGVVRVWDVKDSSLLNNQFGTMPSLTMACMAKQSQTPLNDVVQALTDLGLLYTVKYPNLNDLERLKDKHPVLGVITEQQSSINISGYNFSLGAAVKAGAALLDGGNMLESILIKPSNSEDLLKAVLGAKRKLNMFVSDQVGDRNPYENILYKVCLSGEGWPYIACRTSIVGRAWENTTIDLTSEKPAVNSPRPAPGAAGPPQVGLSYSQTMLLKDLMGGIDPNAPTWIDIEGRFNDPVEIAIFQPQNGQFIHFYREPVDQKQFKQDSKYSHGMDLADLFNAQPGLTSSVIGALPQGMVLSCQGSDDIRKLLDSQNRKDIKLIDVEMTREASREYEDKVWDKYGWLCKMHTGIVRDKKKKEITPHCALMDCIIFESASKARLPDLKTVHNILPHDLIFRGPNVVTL
# [4] = Cytotoxicity counterscreen for inhibitors of SARS-CoV-2 cell entry (AID 1645845); note: nearly all actives have a fitted effect of over 50% in size
# Procedure, shortened: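 48 h compound treatment (after 1 h preincubation), HEK293-ACE2 cells, 37 C/5% CO2; ATP luminescence endpoint; normalized to cell wells and media blanks.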
# [5] = Primary qHTS to identify inhibitors of SARS-CoV-2 cell entry (AID 1645846); conditions: activity change, negative = inhibition: at 57.1 µM (top of the series) unless noted; note: nearly all actives have a fitted effect of over 45% in size; note: potency is the fitted concentration of half-maximal effect
# Procedure, shortened: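 Entry measured by luciferase signal 48 h after adding SARS-CoV-2-S pseudotyped MLV particles to HEK293-ACE2 cells preincubated 1 h with compounds. Normalisation: bald particles and spike particles.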
# CRL-7250 = normal cell line; test: qHTS assay to identify novel small-molecules to repurpose for Merkel cell carcinoma treatment (AID 1296009; active = well fitted inhibition curve with a large enough effect; note: nearly all actives have a fitted effect of over 60% in size); conditions: MCC and control cell lines, CellTiter-Glo viability, 72 h; series mostly up to 92 µM
# Procedure, shortened: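 After compound transfer in DMSO, plates were kept 72 hr at 37 degree celsius. Luminescent ATP signal from CellTiter-Glo served as viability measure, normalized against DMSO and no-cell controls.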
# [6] = Confirmatory qHTS for activators (rescue) of SARS-CoV-2 Cytopathic Effect (CPE) (AID 1508606); note: potency is the fitted concentration of half-maximal effect; nearly all actives have a fitted effect of over 70% in size
# [7] = qHTS for Inhibitors of the Functional Ribonucleoprotein Complex (vRNP) of Lassa (LASV) Arenavirus: LASV Primary Screen - GLuc reporter signal (AID 1347082; calls by dose curve; tested in HEK293 reporter line; note: nearly all actives have a fitted effect of over 60% in size)
# [8] = Primary qHTS for Huh7 cytotoxicity: counterscreen for inhibitors of MERS-S pseudotyped particle cell entry (AID 1479147); conditions: outcome: dose series up to 57.1 µM unless noted
# [9] = Primary qHTS for inhibitors of MERS-S pseudo-typed particle cell entry (AID 1479149); note: nearly all actives have a fitted effect of over 60% in size
# [10] = Primary qHTS for Vero E6 cytotoxicity: counterscreen for inhibitors of SARS-S pseudo-typed particle cell entry (AID 1479150); conditions: outcome: dose series up to 57.1 µM unless noted
# [11] = Primary qHTS for inhibitors of SARS-S pseudo-typed particle cell entry (AID 1479145); note: nearly all actives have a fitted effect of over 45% in size
# [12] = qHTS profiling of the MIPE4 collection as inhibitors of Plasmodium falciparum (3D7) proliferation (AID 743344; call rule not given here); conditions: P. falciparum 3D7 in erythrocytes, SYBR Green DNA fluorescence, 72 h; at 28.5 µM (top of the series) unless noted
# Procedure, shortened: (§1)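 Erythrocytes infected with P. falciparum (0.3% parasitemia, 2.5% hematocrit) incubated with compounds 72 h at 37 C, 5% CO2. Lysis with saponin/Triton buffer containing SYBR Green I, overnight at room temperature in the dark; DNA fluorescence (485/535 nm) normalised to 0.29 uM artemisinin and DMSO.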
# [13] = qHTS profiling of the MIPE4 collection as inhibitors of Plasmodium falciparum (DD2) proliferation (AID 743345; call rule not given here); conditions: P. falciparum Dd2 in erythrocytes, SYBR Green DNA, 72 h; at 28.5 µM (top of the series) unless noted
# Procedure, shortened: as §1
# [14] = qHTS profiling of the MIPE4 collection as inhibitors of Plasmodium falciparum (DD2) proliferation (Rep 2) (AID 743346; call rule not given here); conditions: P. falciparum Dd2 in erythrocytes, SYBR Green DNA, 72 h; at 28.5 µM (top of the series) unless noted
# Procedure, shortened: as §1
# [15] = target: Bile acid receptor (Homo sapiens) (UniProt Q96RI1); test: qHTS assay for small molecule agonists of farnesoid X receptor signaling (AID 588527); conditions: HEK293T FXR-UAS-bla, beta-lactamase ratio, 16 h; activation: stronger effect = higher value
# Bile acid receptor (Homo sapiens), sequence (Q96RI1 whole entry, looked up): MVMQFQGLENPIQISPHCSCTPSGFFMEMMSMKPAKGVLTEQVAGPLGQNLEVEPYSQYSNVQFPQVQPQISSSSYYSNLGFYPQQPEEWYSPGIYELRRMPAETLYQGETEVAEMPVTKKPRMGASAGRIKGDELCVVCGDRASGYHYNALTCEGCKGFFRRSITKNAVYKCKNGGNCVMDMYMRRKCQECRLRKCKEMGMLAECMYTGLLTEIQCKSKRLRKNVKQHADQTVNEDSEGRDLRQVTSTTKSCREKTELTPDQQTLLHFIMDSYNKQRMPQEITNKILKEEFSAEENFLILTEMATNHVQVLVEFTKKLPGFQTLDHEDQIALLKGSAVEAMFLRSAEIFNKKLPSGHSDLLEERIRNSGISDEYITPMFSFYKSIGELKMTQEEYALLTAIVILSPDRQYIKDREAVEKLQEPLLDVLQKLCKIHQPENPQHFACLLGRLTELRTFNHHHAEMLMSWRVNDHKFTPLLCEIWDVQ
# Procedure, shortened: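 FXR-UAS-bla HEK293T cells (10% dialyzed FBS) preincubated 5-7 h at 37 C, then compounds at up to 92 uM for 16 h at 37 C. CCF4 beta-lactamase read-out after 2 h RT. Normalized to chenodeoxycholic acid (100 uM) and DMSO; Hill fit gave EC50 and efficacy.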
# [16] = Confirmatory qHTS for VERO E6 Cytotoxicity Assay: Counterscreen for SARS-CoV-2 CPE Assay (AID 1508605); note: nearly all actives have a fitted effect of over 60% in size
smiles,measurement,setting,value
Nc1ncnc2ccccc12,Potency,[1],15.3 µM (active)
same,Potency,[2],12.2 µM (active)
same,Potency,[3],24.3 µM (active)
same,Potency,[4],inactive
same,"activity change, negative = inhibition",[5],2.32%
same,Potency,CRL-7250,inactive
CC(C)c1cnn2c(NCc3ccccc3)cc(NCCCCCCN)nc12,Potency,[1],1.93 µM (active)
same,Potency,[2],1.09 µM (active)
same,Potency,[3],1.53 µM (active)
same,Potency,[6],10 µM (active)
same,Potency,[5],22.4 µM (active)
same,Potency,CRL-7250,inactive
CCCc1nc(C(C)(C)O)c(C(=O)O)n1Cc1ccc(-c2ccccc2-c2nn[nH]n2)cc1,Potency,[7],inactive
same,Potency,[2],inactive
same,Potency,[3],inactive
same,outcome,[8],inactive
same,Potency,[9],inactive
same,outcome,[10],inactive
same,Potency,[4],inactive
same,Potency,CRL-7250,inactive
CN(CC(=O)N(Cc1ccc(C2CCCCC2)cc1)c1ccc(C(=O)O)c(O)c1)S(=O)(=O)c1c(F)c(F)c(F)c(F)c1F,Potency,[7],inactive
same,Potency,[1],27.3 µM (active)
same,Potency,[3],inactive
same,Potency,[4],inactive
same,"activity change, negative = inhibition",[5],-15.1%
same,Potency,CRL-7250,inactive
N#Cc1c(N(CC(=O)O)CC(=O)O)sc(C(=O)O)c1CC(=O)O,Potency,[7],inactive
same,Potency,[1],inactive
same,Potency,[3],inactive
same,"activity change, negative = inhibition",[11],-19.2% [at 0.573 µM] (inactive)
same,outcome,[8],inactive [at 0.573 µM]
same,outcome,[10],inactive [at 0.573 µM]
same,outcome,[4],inactive [at 0.702 µM]
same,outcome,[5],inactive [at 0.702 µM]
same,Potency,CRL-7250,inactive
NC(=O)c1cccc(-c2cccc(OC(=O)NC3CCCCC3)c2)c1,"parasite growth, % of DMSO control",[12],81%
same,"parasite growth remaining, % of DMSO control (lower = more inhibition)",[13],98%
same,"parasite growth, % of control (lower = inhibition)",[14],37.9%
same,Potency,[1],4.32 µM (active)
same,Potency,[2],8.63 µM (active)
same,Potency,[3],6.85 µM (active)
same,Potency,[4],inactive
same,Potency,CRL-7250,inactive
Cc1ccc2c(c1)c1c(n2CCc2ccc(C)nc2)CCN(C)C1,Potency,[7],inactive
same,Potency,[3],inactive
same,Potency,CRL-7250,inactive
O=c1c(O)c(-c2ccc(O)cc2)oc2cc(O)cc(O)c12,activation,[15],0.454% (inactive) and 2.54% (inactive)
same,Potency,[7],inactive
same,Potency,[1],inactive
same,Potency,[3],inactive
same,Potency,[4],inactive
same,Potency,[5],inactive
same,Potency,CRL-7250,inactive
COc1cccc(Nc2c(C(N)=O)cnc3c(C)cc(S(=O)(=O)c4cccc(C(=O)N(C)C)c4)cc23)c1,Potency,[1],21.1 µM (active)
same,Potency,[2],13.3 µM (active)
same,Potency,[3],16.8 µM (active)
same,Potency,[4],inactive
same,Potency,CRL-7250,inactive
COc1cc(N2CCC(C(N)=O)CC2)ccc1Nc1nc(N)c(Cl)c(Nc2ccccc2S(=O)(=O)C(C)C)n1,Potency,[1],12.2 µM (active)
same,Potency,[2],1.72 µM (active)
same,Potency,[3],0.769 µM (active)
same,Potency,CRL-7250,inactive
CN1CC[C@@H](c2c(O)cc(O)c3c(=O)cc(-c4ccc(C(F)(F)F)cc4Cl)oc23)[C@@H]1CO,Potency,[16],inactive
same,Potency,[4],inactive
same,"activity change, negative = inhibition",[5],-12.4%
same,Potency,CRL-7250,inactive
Cn1ncc2cc(-c3cnc(N)c(Cl)c3N3CCC4(CCNC4=O)CC3)ccc21,Potency,[6],2.82 µM (active)
same,Potency,[4],inactive
same,Potency,CRL-7250,inactive
"CCCCCOc1ccc(-c2cc(-c3ccc(C(=O)N[C@H]4C[C@@H](O)[C@@H](O)NC(=O)C5[C@@H](O)[C@@H](C)CN5C(=O)C([C@H](O)CC(N)=O)NC(=O)C([C@H](O)[C@@H](O)c5ccc(O)c(OS(=O)(=O)O)c5)NC(=O)C5C[C@@H](O)CN5C(=O)C([C@@H](C)O)NC4=O)cc3)no2)cc1 (stereo partly drawn) (X2-[Orn(4R-OH,5R-OH)][ξThr(3R)][ξPro(4R-OH)][ξhTyr(3S-OH,4S-OH,3'-OSO3H)][ξGln(3R-OH)][X3]; lactam 1-C)",Potency,[11],inactive
same,outcome,[8],inactive [at 26.4 µM]
same,Potency,[9],inactive
same,outcome,[10],inactive
same,Potency,[4],inactive
same,Potency,CRL-7250,inactive
